Compounds without any hit were thinned out: in the full panel of roughly 83,000, 20% have a hit.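 Results are percent growth after 48 hours of single-concentration exposure. 100 means growth as in untreated cells, lower positive values show inhibition; negative values down to -100 show cell death.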 Active and inactive are the calls of the source. How the source made its calls: active means growth percent below 10; inactive means the rest.
Assays:
Assay in all cases: NCI-60 one-dose screen, 48 h (100 = growth as untreated, 0 = no growth, -100 = all killed)
Conditions in all cases: 10 µM
DU-145 prostate = system: DU-145 prostate
K-562 leukemia = system: K-562 leukemia
MALME-3M melanoma = system: MALME-3M melanoma
MDA-MB-231 breast = system: MDA-MB-231 breast
RXF 393 renal = system: RXF 393 renal
SF-268 CNS = system: SF-268 CNS
SF-295 CNS = system: SF-295 CNS
SF-539 CNS = system: SF-539 CNS
UACC-257 melanoma = system: UACC-257 melanoma
M14 melanoma = system: M14 melanoma
HCT-15 colon = system: HCT-15 colon
HT29 colon = system: HT29 colon
SNB-75 CNS = system: SNB-75 CNS
SNB-19 CNS = system: SNB-19 CNS
U251 CNS = system: U251 CNS
PC-3 prostate = system: PC-3 prostate
SK-MEL-5 melanoma = system: SK-MEL-5 melanoma
UACC-62 melanoma = system: UACC-62 melanoma
LOX IMVI melanoma = system: LOX IMVI melanoma
SK-MEL-28 melanoma = system: SK-MEL-28 melanoma

Measured: growth

CN(C)CCCOc1ccc(OCCCN(C)C)c2c1C(=O)c1ccccc1C2=O
inactive: SF-295 CNS 14.4% | HCT-15 colon 91.5% | PC-3 prostate 11% | SK-MEL-5 melanoma 10.5%
active: DU-145 prostate 4.83% | K-562 leukemia 7.12% | MALME-3M melanoma -43% | MDA-MB-231 breast -20.5% | RXF 393 renal -9.08% | SF-268 CNS -4.36% | SF-539 CNS -1.42% | UACC-257 melanoma 5.21% | M14 melanoma 1.61% | HT29 colon -20.6% | SNB-75 CNS -20.6% | SNB-19 CNS 7.81% | U251 CNS 5.27% | UACC-62 melanoma -46.4% | LOX IMVI melanoma -13.2% | SK-MEL-28 melanoma -4.67%

O=C(CCC(C(=O)c1ccccc1)c1ccccc1)c1ccccc1 (stereo not given)
inactive: DU-145 prostate 86.4% | K-562 leukemia 18.7% | MALME-3M melanoma 43.4% | MDA-MB-231 breast 77.9% | RXF 393 renal 78% | SF-268 CNS 85% | SF-295 CNS 36.9% | SF-539 CNS 99.9% | UACC-257 melanoma 90.5% | M14 melanoma 52.2% | HCT-15 colon 45.8% | HT29 colon 34.1% | SNB-75 CNS 79.9% | SNB-19 CNS 89.8% | U251 CNS 90.4% | PC-3 prostate 55.5% | SK-MEL-5 melanoma 82.5% | UACC-62 melanoma 63% | LOX IMVI melanoma 91.9% | SK-MEL-28 melanoma 80.5%

Cc1n[nH]c(C)c1N=Nc1cccc2c1C(=O)c1ccccc1C2=O
inactive: DU-145 prostate 101% | K-562 leukemia 85.6% | MALME-3M melanoma 124% | MDA-MB-231 breast 82.4% | RXF 393 renal 87.6% | SF-268 CNS 96.5% | SF-295 CNS 99.4% | SF-539 CNS 90.3% | UACC-257 melanoma 111% | M14 melanoma 106% | HCT-15 colon 78.4% | HT29 colon 96.8% | SNB-75 CNS 95.1% | SNB-19 CNS 93.1% | U251 CNS 92.4% | PC-3 prostate 90.5% | SK-MEL-5 melanoma 93.1% | UACC-62 melanoma 89.5% | LOX IMVI melanoma 69.8% | SK-MEL-28 melanoma 113%

O=C(CCn1cnc2c(cc(-c3ccccc3)n2-c2ccccc2)c1=O)Nc1ccc(F)cc1
inactive: DU-145 prostate 85.9% | K-562 leukemia 67.3% | MALME-3M melanoma 51.4% | MDA-MB-231 breast 68.7% | SF-268 CNS 70% | SF-295 CNS 77.8% | SF-539 CNS 76.2% | UACC-257 melanoma 86.2% | M14 melanoma 73.4% | HCT-15 colon 81.4% | HT29 colon 89.9% | SNB-19 CNS 72.9% | U251 CNS 70.9% | PC-3 prostate 68.6% | SK-MEL-5 melanoma 77.5% | UACC-62 melanoma 63.2% | LOX IMVI melanoma 79.4% | SK-MEL-28 melanoma 80.5%
active: RXF 393 renal 1.78% | SNB-75 CNS 4.9%

COc1ccc2c(c1)OC(N)=C(C#N)C2c1cc(OC)c(OC)c(OC)c1 (stereo not given)
active: DU-145 prostate -19.5% | K-562 leukemia 7.08% | MDA-MB-231 breast 4.49% | SF-295 CNS 4.98% | SF-539 CNS 4.42% | M14 melanoma 5.11% | HT29 colon 0.78% | U251 CNS 6.72% | SK-MEL-5 melanoma -46.2%
inactive: MALME-3M melanoma 26.9% | RXF 393 renal 38.7% | SF-268 CNS 22.8% | UACC-257 melanoma 68.2% | HCT-15 colon 14.2% | SNB-75 CNS 44.7% | SNB-19 CNS 44.7% | PC-3 prostate 19.7% | UACC-62 melanoma 39% | LOX IMVI melanoma 12.7% | SK-MEL-28 melanoma 62.7%

COc1cccc(C2C(C#N)=C(N)Oc3cc(N)ccc32)c1 (stereo not given)
active: RXF 393 renal -7.34% | SF-295 CNS 5.3% | SF-539 CNS 4.8% | HT29 colon 2.39% | SNB-75 CNS 3.44% | U251 CNS 4.8%
inactive: DU-145 prostate 10.6% | K-562 leukemia 11.9% | MALME-3M melanoma 51.9% | MDA-MB-231 breast 48.8% | SF-268 CNS 47.1% | UACC-257 melanoma 47.2% | M14 melanoma 10.9% | HCT-15 colon 40.3% | SNB-19 CNS 44.6% | PC-3 prostate 25.4% | SK-MEL-5 melanoma 21.5% | UACC-62 melanoma 41.7% | LOX IMVI melanoma 43.6% | SK-MEL-28 melanoma 46.9%

N#CC1=C(N)Oc2cc(N)ccc2C1c1cccnc1 (stereo not given)
inactive: DU-145 prostate 104% | K-562 leukemia 83.3% | MALME-3M melanoma 98.6% | MDA-MB-231 breast 101% | RXF 393 renal 108% | SF-268 CNS 93.4% | SF-295 CNS 99.7% | SF-539 CNS 96.1% | UACC-257 melanoma 109% | M14 melanoma 87.3% | HCT-15 colon 95.6% | HT29 colon 93.8% | SNB-75 CNS 79.3% | SNB-19 CNS 103% | U251 CNS 102% | PC-3 prostate 88.7% | SK-MEL-5 melanoma 99.3% | UACC-62 melanoma 101% | LOX IMVI melanoma 95.1% | SK-MEL-28 melanoma 102%

Cc1ccc(/C=C2/C(=O)N(C)c3ccc(S(=O)(=O)Nc4ccc(C(C)(C)C)cc4)cc32)s1
active: SNB-75 CNS -9.41%
inactive: DU-145 prostate 87.3% | K-562 leukemia 79.8% | MALME-3M melanoma 57.6% | MDA-MB-231 breast 35.2% | RXF 393 renal 41.8% | SF-268 CNS 67.4% | SF-295 CNS 88% | SF-539 CNS 23% | UACC-257 melanoma 85.7% | M14 melanoma 83.1% | HCT-15 colon 83.8% | HT29 colon 75.7% | SNB-19 CNS 66.6% | U251 CNS 62.6% | PC-3 prostate 56.6% | SK-MEL-5 melanoma 89.4% | UACC-62 melanoma 74.9% | LOX IMVI melanoma 58.1% | SK-MEL-28 melanoma 81.8%

CCCc1cn(CC(=O)Nc2nc3ccccc3s2)nn1
inactive: DU-145 prostate 117% | K-562 leukemia 106% | MALME-3M melanoma 101% | MDA-MB-231 breast 98.9% | RXF 393 renal 114% | SF-268 CNS 98.8% | SF-295 CNS 104% | SF-539 CNS 99.5% | UACC-257 melanoma 106% | M14 melanoma 102% | HCT-15 colon 108% | HT29 colon 104% | SNB-75 CNS 101% | SNB-19 CNS 102% | U251 CNS 97.8% | PC-3 prostate 96.3% | SK-MEL-5 melanoma 99.5% | UACC-62 melanoma 98.1% | LOX IMVI melanoma 96.6% | SK-MEL-28 melanoma 103%

COc1cc(/C=C/c2cc(/C=C/c3ccc(O)c(OC)c3)n(C(=O)Nc3ccc(C)cc3)n2)ccc1O
active: DU-145 prostate 2.02% | K-562 leukemia 2.29% | RXF 393 renal -47.5% | SF-268 CNS -11.5% | SF-295 CNS 0.531% | SF-539 CNS 5.95% | UACC-257 melanoma 4.8% | M14 melanoma 2.3% | HT29 colon -22.4% | SNB-75 CNS 9.53% | U251 CNS 6.19% | PC-3 prostate 8.08% | SK-MEL-5 melanoma 1.16% | UACC-62 melanoma -0.493% | LOX IMVI melanoma 1.89%
inactive: MALME-3M melanoma 17.3% | MDA-MB-231 breast 19.9% | HCT-15 colon 15.2% | SNB-19 CNS 20.3% | SK-MEL-28 melanoma 13.2%

O=C(CCCCC(=O)Oc1c(Cl)cc(Cl)cc1[N+](=O)[O-])Oc1c(Cl)cc(Cl)cc1[N+](=O)[O-]
inactive: DU-145 prostate 106% | K-562 leukemia 85.9% | MALME-3M melanoma 98.8% | MDA-MB-231 breast 106% | RXF 393 renal 120% | SF-268 CNS 96.3% | SF-295 CNS 97.2% | SF-539 CNS 100% | UACC-257 melanoma 99.5% | M14 melanoma 103% | HCT-15 colon 100% | HT29 colon 103% | SNB-75 CNS 93.9% | SNB-19 CNS 105% | U251 CNS 98% | PC-3 prostate 104% | SK-MEL-5 melanoma 102% | UACC-62 melanoma 102% | LOX IMVI melanoma 92% | SK-MEL-28 melanoma 111%

CC(C)(C)OC(=O)CN1CCc2c(sc3ncnc(N/N=C/c4ccccc4Br)c23)C1
inactive: DU-145 prostate 94.6% | K-562 leukemia 16.6% | MALME-3M melanoma 93.2% | MDA-MB-231 breast 65.5% | RXF 393 renal 70.3% | SF-268 CNS 76.9% | SF-295 CNS 99.2% | SF-539 CNS 84.1% | UACC-257 melanoma 92.7% | M14 melanoma 73.4% | HCT-15 colon 37% | HT29 colon 81.6% | SNB-75 CNS 52.6% | SNB-19 CNS 81.2% | U251 CNS 77.9% | PC-3 prostate 47.9% | SK-MEL-5 melanoma 55.1% | UACC-62 melanoma 39.5% | LOX IMVI melanoma 53.7% | SK-MEL-28 melanoma 90.9%

CC[C@@H](C(=O)[C@@H](C)[C@@H](O)[C@H](C)[C@@H]1O[C@@H]([C@@H](CC)C(=O)O)CC[C@@H]1C)C1O[C@]2(C=CC(=O)[C@]3(CC[C@@](C)([C@H]4CC[C@](O)(CC)[C@H](C)O4)O3)O2)[C@H](C)C[C@@H]1C (stereo not given in full)
active: MALME-3M melanoma -64.8% | SF-295 CNS 4.02% | M14 melanoma 9.56% | SK-MEL-5 melanoma -91.7% | UACC-62 melanoma -32.5% | SK-MEL-28 melanoma -81.2%
inactive: DU-145 prostate 48% | K-562 leukemia 13.8% | MDA-MB-231 breast 30.3% | RXF 393 renal 25.8% | SF-268 CNS 50.6% | SF-539 CNS 16.2% | UACC-257 melanoma 42.9% | HCT-15 colon 23.8% | HT29 colon 30.5% | SNB-75 CNS 19.2% | SNB-19 CNS 11.6% | U251 CNS 24% | PC-3 prostate 27.4% | LOX IMVI melanoma 35.4%

COc1cccc(CNc2cccc3cn[nH]c23)c1O
inactive: DU-145 prostate 100% | K-562 leukemia 126% | MALME-3M melanoma 88.3% | MDA-MB-231 breast 72.8% | RXF 393 renal 113% | SF-268 CNS 106% | SF-295 CNS 108% | SF-539 CNS 94.7% | UACC-257 melanoma 99% | M14 melanoma 98.7% | HCT-15 colon 93.4% | HT29 colon 99.7% | SNB-75 CNS 82% | SNB-19 CNS 96.5% | U251 CNS 92.9% | PC-3 prostate 84.5% | SK-MEL-5 melanoma 82.2% | UACC-62 melanoma 85.6% | LOX IMVI melanoma 90.4% | SK-MEL-28 melanoma 100%

NC1=NC(c2ccc(Cl)cc2)C2=C(N1)/C(=C/c1ccc(Cl)cc1)CCC2 (stereo not given)
inactive: DU-145 prostate 97.2% | K-562 leukemia 43.5% | MALME-3M melanoma 97.7% | MDA-MB-231 breast 102% | RXF 393 renal 34.5% | SF-268 CNS 83.2% | SF-295 CNS 67.5% | SF-539 CNS 121% | UACC-257 melanoma 79.4% | M14 melanoma 11% | HCT-15 colon 58.3% | SNB-75 CNS 87.3% | SNB-19 CNS 85.7% | U251 CNS 13.9% | PC-3 prostate 79.5% | SK-MEL-5 melanoma 87.5% | UACC-62 melanoma 74.4% | SK-MEL-28 melanoma 99.2%
active: HT29 colon 7.71% | LOX IMVI melanoma -69.6%

Reference: PubChem BioAssay (NCI)
